Our source for the outcome and AC50 values is PubChem BioAssay (EPA / NIEHS).

What all share (conditions): mRNA level, 48 h; actives raise or lower the signal
Read-out in assay [1]: Glutamate-cysteine ligase catalytic (GCLC), GCLC (gene 2729)
As to the kind of experiment: LTEA_HepaRG_GCLC: Life Technologies and Expression Analysis (LTEA) Assay for Glutamate-cysteine ligase catalytic (GCLC) using HepaRG (AID 2283498). The essentials: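 Read-out is GCLC transcript level by Fluidigm-based TaqMan qRT-PCR, normalized to three housekeeping genes and fitted in both directions relative to 0.5% DMSO. Human HepaRG cells received chemicals for 48 h, up to 100 uM.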

Read-out in assay [2]: growth arrest and DNA damage 45 (GADD45G), GADD45G (gene 10912)
Nature of the assay: LTEA_HepaRG_GADD45G: Life Technologies and Expression Analysis (LTEA) Assay for growth arrest and DNA damage 45 (GADD45G) using HepaRG (AID 2283499). The essentials:
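GADD45G transcript level by qRT-PCR (housekeeping-normalized: ACTB, GAPDH, POLR2A) after 48 h chemical treatment of a single HepaRG lot in serum-free induction medium; eight-point half-log series up to 100 uM in 0.5% DMSO, duplicates, up- or down-regulation scored.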

Read-out in assay [3]: Glutamate-cysteine ligase regulatory (GCLM), GCLM (gene 2730)
Nature of the assay: LTEA_HepaRG_GCLM: Life Technologies and Expression Analysis (LTEA) Assay for Glutamate-cysteine ligase regulatory (GCLM) using HepaRG (AID 2283500). The essentials: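 Differentiated HepaRG cells exposed 48 h in serum-free induction medium to eight half-log concentrations up to 100 uM (0.5% DMSO). GCLM mRNA by TaqMan qRT-PCR, normalized to ACTB, GAPDH and POLR2A; bidirectional fit versus DMSO.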

Read-out in assay [4]: Glutathione S-transferase M3 (GSTM3), GSTM3 (gene 2947)
As to the kind of experiment: LTEA_HepaRG_GSTM3: Life Technologies and Expression Analysis (LTEA) Assay for Glutathione S-transferase M3 (GSTM3) using HepaRG (AID 2283501). The gist of the method:
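GSTM3 transcript levels came from Fluidigm TaqMan qRT-PCR normalized to three housekeeping genes, fitted in both directions against DMSO. HepaRG cultures received chemicals for 48 h in serum-free induction medium (0.5% DMSO), 8 half-log concentrations up to 100 uM, duplicate.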

Read-out in assay [5]: Heat shock 70 kDa protein 1 (HSPA1A), gene 3303
As to the kind of experiment: LTEA_HepaRG_HSPA1A: Life Technologies and Expression Analysis (LTEA) Assay for Heat shock 70 kDa protein 1 (HSPA1A) using HepaRG (AID 2283502). The essentials:
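Human HepaRG cells in serum-free induction medium were exposed in duplicate for 48 h to 8 half-log concentrations, highest 100 uM, in 0.5% DMSO. HSPA1A mRNA read by TaqMan qRT-PCR, normalized to ACTB, GAPDH, POLR2A, fitted bidirectionally against DMSO.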

Read-out in assay [6]: Hypoxia-inducible factor 1-alpha (Homo sapiens) (UniProt Q16665)
Nature of the assay: LTEA_HepaRG_HIF1A: Life Technologies and Expression Analysis (LTEA) Assay for Hypoxia-inducible factor 1 (HIF1A) Trancription factor using HepaRG (AID 2283503). The essentials: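 Differentiated HepaRG cells in serum-free induction medium exposed 48 h, in duplicate, to 8-point half-log series from 100 uM in 0.5% DMSO. HIF1A mRNA measured by TaqMan qRT-PCR, normalized to ACTB/GAPDH/POLR2A, fitted bidirectionally versus DMSO.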

Read-out in assay [7]: 3-Hydroxy-3-Methylglutaryl-CoA Synthase 2 (HMGCS2), HMGCS2 (gene 3158)
Nature of the assay: LTEA_HepaRG_HMGCS2: Life Technologies and Expression Analysis (LTEA) Assay for 3-Hydroxy-3-Methylglutaryl-CoA Synthase 2 (HMGCS2) using HepaRG (AID 2283504). The gist of the method: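 Readout is HMGCS2 transcript by qRT-PCR, housekeeping-normalised (ACTB/GAPDH/POLR2A) and fitted bidirectionally against 0.5% DMSO. Differentiated HepaRG cells received chemicals 48 h, duplicate wells, eight half-log concentrations topping at 100 uM.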

Read-out in the next assay: HGF (gene 3082)
As to the kind of experiment: LTEA_HepaRG_HGF: Life Technologies and Expression Analysis (LTEA) Assay for Hepatocyte Growth Facto (HGF) using HepaRG (AID 2283505). The essentials:
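HGF transcript was quantified by TaqMan qRT-PCR against three housekeeping genes after 48 h treatment of HepaRG cells. Exposure ran in duplicate over eight half-log steps topping at 100 uM in 0.5% DMSO vehicle.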

Read-out in assay [8]: Insulin Like Growth Factor 1 (IGF1), IGF1 (gene 3479)
Nature of the assay: LTEA_HepaRG_IGF1: Life Technologies and Expression Analysis (LTEA) Assay for Insulin Like Growth Factor 1 (IGF1) using HepaRG (AID 2283506). The gist of the method:
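Differentiated HepaRG cells in serum-free induction medium, exposed 48 h in duplicate to 8 half-log concentrations up to 100 uM in 0.5% DMSO. IGF1 mRNA by Fluidigm qRT-PCR, normalised to ACTB, GAPDH and POLR2A.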

Read-out in assay [9]: Intercellular Adhesion Molecule 1 (ICAM1), ICAM1 (gene 3383)
Nature of the assay: LTEA_HepaRG_ICAM1: Life Technologies and Expression Analysis (LTEA) Assay for Intercellular Adhesion Molecule 1 (ICAM1) using HepaRG (AID 2283507). The gist of the method:
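ICAM1 transcript levels measured by qRT-PCR, normalized to three housekeeping genes (ACTB, GAPDH, POLR2A), after 48 h chemical exposure of HepaRG cells. Duplicate eight-point half-log series from 100 uM in 0.5% DMSO; gain or loss fitted against vehicle.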

Read-out in assay [10]: Insulin-like growth factor-binding protein 1 (IGFBP1), IGFBP1 (gene 3484)
As to the kind of experiment: LTEA_HepaRG_IGFBP1: Life Technologies and Expression Analysis (LTEA) Assay for Insulin-like growth factor-binding protein 1 (IGFBP1) using HepaRG (AID 2283508). The essentials: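 Read-out is qRT-PCR transcript level normalized to three housekeeping genes, fitted in both directions against 0.5% DMSO. Differentiated HepaRG cells received eight half-log concentrations (top 100 uM) in duplicate for 48 h in serum-free induction medium.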

Read-out in assay [11]: Interleukin 6 (IL6), IL6 (gene 3569)
Nature of the assay: LTEA_HepaRG_IL6: Life Technologies and Expression Analysis (LTEA) Assay for Interleukin 6 (IL6) using HepaRG (AID 2283509). The gist of the method:
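HepaRG, ~100,000 cells/well, 48 h pre-culture; serum-free induction medium; cmpd 8-pt half-log from 100 uM, 0.5% DMSO, duplicate, 48 h. Lysis in RLT, TaqMan qRT-PCR; gain or loss vs DMSO.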

Read-out in assay [12]: Interleukin 6 Receptor (IL6R), IL6R (gene 3570)
As to the kind of experiment: LTEA_HepaRG_IL6R: Life Technologies and Expression Analysis (LTEA) Assay for Interleukin 6 Receptor (IL6R) using HepaRG (AID 2283510). The gist of the method: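 Differentiated HepaRG cells, plated 48 h, then exposed in duplicate for 48 h in serum-free induction medium to 8 half-log concentrations (top 100 uM, 0.5% DMSO). IL6R mRNA measured by TaqMan qRT-PCR, normalized to ACTB/GAPDH/POLR2A; bidirectional fit vs DMSO.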

Read-out in assay [13]: Potassium channel subfamily K member 1 (KCNK1), KCNK1 (gene 3775)
As to the kind of experiment: LTEA_HepaRG_KCNK1: Life Technologies and Expression Analysis (LTEA) Assay for Potassium channel subfamily K member 1 (KCNK1) using HepaRG (AID 2283511). The gist of the method:
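Gain or loss of KCNK1 mRNA is the read-out, quantified by qRT-PCR against three housekeeping genes after 48 h chemical treatment of human HepaRG liver cells. Concentrations ran from 100 uM downward in half-log steps, vehicle 0.5% DMSO.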

Read-out in assay [14]: JUN Transcription Factor, JUN (gene 3725)
Nature of the assay: LTEA_HepaRG_JUN: Life Technologies and Expression Analysis (LTEA) Assay for JUN Transcription Factor using HepaRG (AID 2283513). The essentials: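 HepaRG cells, 48 h post-plating, exposed 48 h in serum-free induction medium to 8-point half-log series (top 100 uM, 0.5% DMSO), duplicate; mRNA by qRT-PCR (TaqMan, Fluidigm), normalized to ACTB/GAPDH/POLR2A; bidirectional fit vs DMSO.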

Read-out in assay [15]: Lipase C (LIPC), LIPC (gene 3990)
Nature of the assay: LTEA_HepaRG_LIPC: Life Technologies and Expression Analysis (LTEA) Assay for Lipase C (LIPC) using HepaRG (AID 2283514). The gist of the method: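 Read-out is LIPC transcript level by TaqMan qRT-PCR, normalized to three housekeeping genes, after 48 h chemical treatment of human HepaRG liver cells. Curves span eight concentrations topping at 100 uM; activity in either direction scored relative to 0.5% DMSO.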

Read-out in assay [16]: Lipoprotein lipase (LPL), LPL (gene 4023)
Nature of the assay: LTEA_HepaRG_LPL: Life Technologies and Expression Analysis (LTEA) Assay for Lipoprotein lipase (LPL) using HepaRG (AID 2283515). The essentials: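 Read-out is LPL transcript level by qRT-PCR, normalized to three housekeeping genes and fitted bidirectionally against the DMSO control. Human HepaRG cells received chemicals for 48 h at up to 100 uM.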

Read-out in assay [17]: MicroRNA 122 (MIR122), gene 406906
As to the kind of experiment: LTEA_HepaRG_MIR122: Life Technologies and Expression Analysis (LTEA) Assay for MicroRNA 122 (MIR122) using HepaRG (AID 2283516). Further: the transcript read is the microRNA miR-122. The gist of the method:
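Differentiated human HepaRG cells in serum-free induction medium exposed 48 h to 8 half-log concentrations from 100 uM in 0.5% DMSO, duplicate. MIR122 quantified by Fluidigm TaqMan qRT-PCR, normalised to ACTB, GAPDH, POLR2A; fold change fitted bidirectionally versus DMSO.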

Read-out in assay [18]: Keratin 19 (KRT19), KRT19 (gene 3880)
Nature of the assay: LTEA_HepaRG_KRT19: Life Technologies and Expression Analysis (LTEA) Assay for Keratin 19 (KRT19) using HepaRG (AID 2283512). The gist of the method:
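KRT19 transcript measured by TaqMan qRT-PCR, referenced to three housekeeping genes, after HepaRG cells received test chemicals for 48 h. Eight half-log concentrations, top 100 uM, 0.5% DMSO vehicle; increases and decreases both fitted.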

Read-out in assay [19]: matrix metalloproteinase-10 (MMP10), MMP10 (gene 4319)
As to the kind of experiment: LTEA_HepaRG_MMP10: Life Technologies and Expression Analysis (LTEA) Assay for matrix metalloproteinase-10 (MMP10) using HepaRG (AID 2283517). The essentials: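 Gain or loss of MMP10 mRNA is fitted relative to the 0.5% DMSO vehicle. The human hepatic line HepaRG receives a 48-hour serum-free exposure, in duplicate, with a maximum concentration of 100 uM.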

Active and inactive are the calls of the source. How the source made its calls: active means hit-call score of the fitted dose curve at least 0.9, where 1 is the maximum; inactive means score below 0.9.

Sequence of Hypoxia-inducible factor 1-alpha (Homo sapiens) (Q16665 whole entry, looked up): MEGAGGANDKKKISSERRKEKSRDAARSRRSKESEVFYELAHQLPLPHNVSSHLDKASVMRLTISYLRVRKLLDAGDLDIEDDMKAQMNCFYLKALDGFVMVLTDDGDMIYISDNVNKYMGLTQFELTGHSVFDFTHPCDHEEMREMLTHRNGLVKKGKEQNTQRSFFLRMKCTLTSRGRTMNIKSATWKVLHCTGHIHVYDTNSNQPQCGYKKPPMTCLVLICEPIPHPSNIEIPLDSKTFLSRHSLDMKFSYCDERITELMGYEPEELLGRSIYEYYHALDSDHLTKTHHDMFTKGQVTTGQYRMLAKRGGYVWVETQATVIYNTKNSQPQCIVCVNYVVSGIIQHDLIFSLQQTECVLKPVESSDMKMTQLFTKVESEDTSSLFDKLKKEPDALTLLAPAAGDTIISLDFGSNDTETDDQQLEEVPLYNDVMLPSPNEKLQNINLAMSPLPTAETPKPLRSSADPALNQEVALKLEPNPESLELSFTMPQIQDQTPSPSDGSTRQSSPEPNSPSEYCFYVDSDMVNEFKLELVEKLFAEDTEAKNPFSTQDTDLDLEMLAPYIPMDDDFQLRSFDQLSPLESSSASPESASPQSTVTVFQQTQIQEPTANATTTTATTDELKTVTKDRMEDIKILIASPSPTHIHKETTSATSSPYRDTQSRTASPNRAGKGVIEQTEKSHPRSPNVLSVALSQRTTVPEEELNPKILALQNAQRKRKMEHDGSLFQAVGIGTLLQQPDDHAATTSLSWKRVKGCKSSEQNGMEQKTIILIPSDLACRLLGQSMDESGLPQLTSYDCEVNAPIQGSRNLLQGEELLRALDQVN

Turning to `CCOC(N)=O`, the compound was called inactive in assay [1], in assay [2], in assay [3], in assay [4], in assay [5] and in [6]. The compound was called inactive (in [7]; with HGF (gene 3082); in [8]; in [9]; in [10]; in assay [11]). Besides, the compound was classed as inactive in assay [12], in assay [13], in assay [14], in [15], in [16] and in [17].

As to `CCCCN1C(=O)[C@@H]([C@H](O)C2CCCCC2)NC(=O)C12CCN(Cc1ccc(Oc3ccc(C(=O)O)cc3)cc1)CC2`, the AC50 in assay [1] is 2.25 µM (active); in [2] it was 4.63 µM (active); in assay [4], 4.76 µM (active); in [5] it was 1.8 µM (active); in assay [7], 5.05 µM (active); with HGF (gene 3082), 9.25 µM (active). The AC50 in assay [8] was 9.61 µM (active); in assay [9] it was 2.32 µM (active); in assay [10], 2.45 µM (active); in assay [11] it was 2.99 µM (active); in assay [13], 0.391 µM (active); in assay [15], 3.67 µM (active). In addition, the AC50 in [16] was 1.71 µM (active); in assay [17], 3.52 µM (active). Besides, the outcome in [3], in assay [6] and in assay [14] was inactive.

For `CC(C)CCCCCCOC(=O)C1CCCCC1C(=O)OCCCCCCC(C)C` (configuration not stated), the call in assay [1], in assay [2], in assay [3], in assay [4], in assay [5] and in [6] was inactive. In addition, the outcome (in [7]; in the assay with HGF (gene 3082); in assay [8]; in assay [9]; in [10]; in assay [11]) was inactive. In addition, the call in [13], in assay [18], in assay [14], in [15], in [17] and in assay [19] was inactive. Moreover, the AC50 in assay [16] is 9.92 µM (active).

Regarding `Cc1nc(-c2ccccn2)ncc1C(=O)Nn1cc(C)c2cc(F)ccc21`, the call in [1], in assay [2], in assay [3], in assay [5], in assay [8] and in assay [9] was inactive. Besides, the compound was called inactive in assay [10], in assay [11], in assay [12], in [13], in assay [14] and in assay [16]. In addition, in assay [19], the compound was classed as inactive. Besides, the AC50 in [6] is 81 µM (active); in [7], 66.8 µM (active); with HGF (gene 3082) it was 65.1 µM (active); in assay [15] it was 50 µM (active); in assay [17], 50 µM (active).
